# In all, about 370,000 compounds went through this assay and about 2,600 (0.7%) were called active. The list comes from a sample in which actives are over-represented; it also holds similar structures and randomly drawn compounds. Values without a mark were called inactive.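 Rule for the calls: active = inhibition above a cutoff: mean of compounds within the control limits plus 3 SD of those (cut at about 17% in these data); inactive = the rest.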
# Target: Sialate O-acetylesterase (Homo sapiens) (UniProt Q9HAT2)
# Assay: blockers of sialate O-acetylesterase activity-probe labeling – biochemical, fluorescence polarization, FP-Rh probe, 1536-well HTS, primary screen (AID 1053197);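 note: 0% = plate median of compound wells and 100% = probe without SIAE protein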
# Details: SIAE FP-Rh probe binding, at 9.66 µM, active compounds read high
# Chain of Sialate O-acetylesterase (Homo sapiens) (Q9HAT2 whole entry, looked up): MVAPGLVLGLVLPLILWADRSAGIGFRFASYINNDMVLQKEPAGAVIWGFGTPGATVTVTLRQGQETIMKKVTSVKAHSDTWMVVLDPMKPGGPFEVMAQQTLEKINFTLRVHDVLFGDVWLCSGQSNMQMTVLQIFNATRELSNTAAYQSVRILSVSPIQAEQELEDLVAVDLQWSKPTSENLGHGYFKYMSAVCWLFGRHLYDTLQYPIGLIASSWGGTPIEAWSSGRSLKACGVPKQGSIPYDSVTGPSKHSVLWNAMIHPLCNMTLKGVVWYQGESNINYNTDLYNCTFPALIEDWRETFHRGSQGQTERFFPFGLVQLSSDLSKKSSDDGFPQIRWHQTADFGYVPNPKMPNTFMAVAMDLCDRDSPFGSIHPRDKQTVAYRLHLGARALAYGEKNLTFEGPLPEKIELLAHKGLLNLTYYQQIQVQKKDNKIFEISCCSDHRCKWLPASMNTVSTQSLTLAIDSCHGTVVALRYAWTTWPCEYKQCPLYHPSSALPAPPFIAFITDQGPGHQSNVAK
row,SMILES,inhibition
1,Cc1cc(=O)[nH]c(SCC(=O)Nc2ccc(F)cc2F)n1,-0.82%
2,CC(NCc1ccco1)C(=O)N1CCCCC1 (centres undefined),5.06%
3,COC(=O)[C@]12C[C@H](CC(=O)N3CCN(C(=O)C4CC4)CC3)C(=O)N(CCC3=CCCCC3)C1=C[C@H](C(C)C)O[C@@H]2C1CC1,0.92%
4,CCSc1nc(O)c(C(c2cccc(OC)c2)c2c(O)nc(SCC)[nH]c2=O)c(=O)[nH]1,-2.73%
5,O=C(NC1CCC1)c1ccc(C#Cc2cccc(F)c2)c[n+]1[O-],-0.65%
6,O=C(Nc1cccc(Cl)c1N1CCOCC1)c1cccnc1,-7.61%
7,Cc1ccc(C(=O)CCC(=O)N(C)CC(=O)Nc2c(Cl)cccc2Cl)cc1,4.52%
8,O=C(CSc1ccc(-c2ccco2)nn1)Nc1cccc(F)c1,17.1% (active)
9,NC(=O)C1(N2CCCCC2)CCN(C(=O)c2ccc(C#Cc3ccccc3)o2)CC1,-5.47%
10,CC(=O)N1CCCN(C2=Nc3ccccc3Sc3ccccc32)CC1,13.5%
11,CCCCNC(=O)C[C@@H]1C(=O)N(CCc2ccc(Cl)cc2)C2=CCCC[C@]21C(=O)OCC,-0.15%
12,O=C(NC(=S)Nc1ccc(NC(=O)c2cccs2)cc1)c1ccc([N+](=O)[O-])cc1,26.9% (active)
13,COC(=O)[C@]12C[C@H](CC(=O)NCCc3ccccc3OC)C(=O)N(Cc3ccco3)C1=C[C@H](C(C)C)O[C@@H]2C1CC1,0.34%
14,C[C@@H]1O[C@@H](OC[C@H]2O[C@@H](Oc3c(-c4ccc(O)cc4)oc4cc(O)cc(O)c4c3=O)[C@H](O)[C@@H](O)[C@@H]2O)[C@H](O)[C@H](O)[C@H]1O,19.5% (active)
15,COc1ccc(-n2c(SCC(=O)NC3CCCC3)nnc2-c2ccncc2)cc1,6.27%
16,COc1ccc(CN2C/C(=C/c3ccccc3)N3C(=O)C[C@@H](c4ccccc4)N=C23)c(OC)c1,3.22%
17,COC(=O)c1cccc(Cn2ccc3ccc(-c4ccc5ccn(C(=O)c6ccccc6C)c5c4)cc32)c1,12.8%
18,O=C(CSc1nc2c(c(=O)[nH]1)CCCC2)N1CCCCC1,1.16%
19,CNC(=S)N/N=C/c1cn(Cc2ccc(C)cc2)c2ccccc12,18.3% (active)
20,COC(=O)[C@]12C[C@H](CC(=O)NCc3cccs3)C(=O)N(CCc3ccc(OC)c(OC)c3)C1=C[C@H](C(C)C)O[C@@H]2C1CC1,9.66%
21,CCOC(=O)[C@]12CCCCC/C=C\1N(Cc1ccc(OC)cc1)C(=O)[C@H]2CC(=O)N1CCOCC1,-1.12%
22,CC(=O)Nc1ccc(C(=O)CSc2nnc(Cc3ccccc3)o2)cc1,-1.29%
23,Cc1ccc(/C=N/NC(=O)c2cc3ccccc3cc2O)o1,21.5% (active)
24,S=C(Nc1ccc(Br)cc1)NC1CCN(Cc2ccccc2)CC1,17.1% (active)
25,Cc1ccc(S(=O)(=O)N2CCOCC2)cc1C(=O)Nc1ccccc1N1CCCC1,12.1%

row,SMILES,inhibition
1,O=C(NCc1cccnc1)c1ccc2nc([C@@H]3O[C@H](CO)[C@H](O)[C@H](O)[C@H]3O)[nH]c2c1,-0.84%
2,O=C(NC(=S)Nc1cccc(-c2ccc(CO)o2)c1)c1cccs1,-33.9%
3,COC(=O)c1cccc(Cn2ccc3ccc(-c4ccc5ccn(C(=O)C6CCCCC6)c5c4)cc32)c1,-4.45%
4,CCC(=O)OCCCN1C(=O)CCC12CCC(c1ccccc1)CC2 (centres undefined),10.2%
5,O=C(NC1CCN(Cc2ccccc2)CC1)c1cc(Br)c(Br)[nH]1,-7.58%
6,N[C@@H](Cc1ccccc1)C(=O)N1CCC[C@@H]1C(=O)N1CCC2CCN(S(=O)(=O)c3ccccc3)CC21 (some centres undefined),1.02%
7,COc1ccc(/C=N/NC(=O)c2ccncc2)cc1CN1CCCc2ccccc21,18.8% (active)
8,COC(CNC(=O)[C@H](Cc1ccccc1)NC1(C(=O)NC2CCCCC2)CCCCC1)OC,8.17%
9,COC(=O)C1CN(CC(C)C)CCS(=O)(=O)N1Cc1ccc(C)cc1 (centres undefined),5.08%
10,COc1ccc(N2CCN(c3ccc([N+](=O)[O-])nc3)CC2)cc1,27.9% (active)
11,CCCCN1CCN(C(=O)c2ccc3c(c2)NC(=O)C(C)(C)O3)CC1,-0.65%
12,O=C(Cn1cncn1)N/N=C/c1c2ccccc2cc2ccccc12,-1.87%
13,CCOC(=O)C1=C(C)N=C2c3ccccc3C(=O)C2C1c1ccc(Br)cc1 (centres undefined),18% (active)
14,CCC(=O)Nc1ccc(C(=O)CSc2nnc(CNc3ccc(Cl)cc3)o2)cc1OC,-0.55%
15,Cc1ccccc1CN1CCCCC(NC(=O)Nc2ccccc2F)C1=O (centres undefined),1.41%
16,O=C(NCCC1=CCCCC1)C1CCN(S(=O)(=O)c2ccc(Cl)s2)CC1,-2.35%
17,O=C(Nn1c(SCc2ccc([N+](=O)[O-])cc2)nc2ccccc2c1=O)c1ccc(F)cc1,-45.6%
18,COc1ccc(Cc2nc3ccc(C(=O)N4CCC(N(C)C)C4)cc3o2)cc1 (centres undefined),18.5% (active)
19,COC(=O)C1=C(C(=O)OC)C2(OC1c1ccc(Br)cc1)C(=O)c1ccccc1C2=O (centres undefined),14.3%
20,CCC(=O)N1CCC(C(N)=O)(N2CCCCC2)CC1,-0.17%
21,CC(C)N1CCCCC(NC(=O)c2ccc3ccccc3c2)C1=O (centres undefined),-1.26%
22,CCOC(=O)C1=C(C)NC(SC)=NC1c1ccccc1 (centres undefined),5.58%
23,CCOC(=O)C1CCN(C(=O)C(C)(C)NC(=O)Nc2ccccc2Cl)CC1,-1.25%
24,COc1cc(OC)cc(C(=O)NCC(=O)N2CCCCCCC2)c1,0.93%

# — PubChem BioAssay AID1053197 (The Scripps Research Institute Molecular Screening Center, 2014)
